# Activity calls are given as the source filed them.
# Columns and labels:
# [1] = tested on: Plasmodium falciparum Sir2 (PF13_0152, Sir2A); assay: pfSir2 binders on small-molecule microarrays, primary screen, biochemical, small-molecule microarray, 635 nm fluorescence (AID 1098); conditions: small-molecule microarray binding, fluorescence 635 nm; higher = more signal;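 further: score merges spot fluorescence intensity with its signal-to-noise ratio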
# [2] = small-molecule microarray binders of probe aDKK1, primary screen, biochemical, biotinylated probe, 635/667 nm fluorescence (AID 1099); conditions: higher = more signal;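 further: score merges 667nm spot fluorescence with signal to noise across triplicate slides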
# [3] = small-molecule microarray binders of probe aCHRDL2, primary screen, biochemical, biotinylated probe, 635/667 nm fluorescence (AID 1100); conditions: higher = more signal
# [4] = splicing luciferase reporter signal modulators, primary screen, spliceosome inhibition project, cell-based, HEK293, splice +/- reporter (AID 1101); conditions: luminescence, 24 h, higher = more signal, called active from +8 up or from −8 down;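 further: HEK293 cells carrying a splicing-competent luciferase reporter gene; test concentration not given here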
# [5] = target: Fibroblast growth factor 10 (Homo sapiens) (UniProt O15520); assay: FGF10 binders on small-molecule microarrays, primary screen, biochemical, small-molecule microarray, 635 nm fluorescence (AID 1102); conditions: FGF10 binding, fluorescence 635 nm, higher = more signal
# Chain of Fibroblast growth factor 10 (Homo sapiens) (O15520 whole entry, looked up): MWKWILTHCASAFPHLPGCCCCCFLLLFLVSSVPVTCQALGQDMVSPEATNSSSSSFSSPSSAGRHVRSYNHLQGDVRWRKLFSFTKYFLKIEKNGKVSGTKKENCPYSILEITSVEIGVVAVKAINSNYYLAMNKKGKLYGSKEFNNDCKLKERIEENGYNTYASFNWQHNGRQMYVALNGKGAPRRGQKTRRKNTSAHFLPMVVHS
# [6] = tested on: glycogen synthase kinase-3 (GSK3A per assay name; protocol says GSK3B); assay: GSK3 binders on small-molecule microarrays, primary screen, biochemical, small-molecule microarray, 635 nm fluorescence, GSK3A (AID 1103); conditions: small-molecule microarray binding, fluorescence 635 nm; higher = more signal; further: the record names both GSK3A and GSK3B
# [7] = target: Epidermal growth factor receptor (Homo sapiens) (UniProt P00533); assay: EGFR binders on small-molecule microarrays, primary screen, biochemical, small-molecule microarray, 635 nm fluorescence (AID 1104); conditions: EGFR binding, higher = more signal;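 further: score merges 667 nm emission intensity with spot signal to noise over triplicate slides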
# Chain of Epidermal growth factor receptor (Homo sapiens) (P00533 whole entry, looked up): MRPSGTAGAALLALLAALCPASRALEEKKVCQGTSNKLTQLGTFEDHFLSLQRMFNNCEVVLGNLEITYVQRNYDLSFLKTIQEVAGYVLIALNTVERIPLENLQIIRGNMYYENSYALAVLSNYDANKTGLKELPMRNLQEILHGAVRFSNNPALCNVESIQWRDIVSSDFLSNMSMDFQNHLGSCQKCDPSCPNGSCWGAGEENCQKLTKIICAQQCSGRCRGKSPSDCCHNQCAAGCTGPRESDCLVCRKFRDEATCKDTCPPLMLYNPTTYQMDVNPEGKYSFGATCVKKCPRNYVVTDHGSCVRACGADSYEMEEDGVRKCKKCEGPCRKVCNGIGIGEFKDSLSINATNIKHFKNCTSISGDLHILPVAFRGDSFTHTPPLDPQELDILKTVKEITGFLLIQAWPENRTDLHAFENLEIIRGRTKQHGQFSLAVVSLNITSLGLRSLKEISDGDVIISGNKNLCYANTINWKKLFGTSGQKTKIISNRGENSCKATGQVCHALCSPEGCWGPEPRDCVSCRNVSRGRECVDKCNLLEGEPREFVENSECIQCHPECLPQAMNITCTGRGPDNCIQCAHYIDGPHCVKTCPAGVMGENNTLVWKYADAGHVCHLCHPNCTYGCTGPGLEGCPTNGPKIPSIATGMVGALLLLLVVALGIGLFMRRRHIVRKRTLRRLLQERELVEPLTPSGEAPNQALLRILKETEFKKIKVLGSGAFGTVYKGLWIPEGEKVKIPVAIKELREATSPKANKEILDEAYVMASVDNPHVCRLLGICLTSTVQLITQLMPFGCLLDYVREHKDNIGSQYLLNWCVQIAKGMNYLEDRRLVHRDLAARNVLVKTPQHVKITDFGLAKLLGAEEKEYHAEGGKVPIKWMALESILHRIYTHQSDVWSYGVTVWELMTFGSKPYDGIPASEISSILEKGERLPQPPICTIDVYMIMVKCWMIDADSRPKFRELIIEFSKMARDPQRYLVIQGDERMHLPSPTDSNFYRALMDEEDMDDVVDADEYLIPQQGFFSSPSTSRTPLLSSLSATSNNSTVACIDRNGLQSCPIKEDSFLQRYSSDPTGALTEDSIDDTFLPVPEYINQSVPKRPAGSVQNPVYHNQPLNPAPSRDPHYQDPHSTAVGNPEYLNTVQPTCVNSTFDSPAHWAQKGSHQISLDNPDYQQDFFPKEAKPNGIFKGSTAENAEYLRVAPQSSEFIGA
# [8] = target: Follistatin-related protein 3 (Homo sapiens) (UniProt O95633); assay: FSTL3 binders on small-molecule microarrays, primary screen, biochemical, small-molecule microarray, 635 nm fluorescence (AID 1105); conditions: FSTL3 binding, higher = more signal;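 further: score merges emission near 667 nm and signal to noise per printed spot across three slides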
# Chain of Follistatin-related protein 3 (Homo sapiens) (O95633 whole entry, looked up): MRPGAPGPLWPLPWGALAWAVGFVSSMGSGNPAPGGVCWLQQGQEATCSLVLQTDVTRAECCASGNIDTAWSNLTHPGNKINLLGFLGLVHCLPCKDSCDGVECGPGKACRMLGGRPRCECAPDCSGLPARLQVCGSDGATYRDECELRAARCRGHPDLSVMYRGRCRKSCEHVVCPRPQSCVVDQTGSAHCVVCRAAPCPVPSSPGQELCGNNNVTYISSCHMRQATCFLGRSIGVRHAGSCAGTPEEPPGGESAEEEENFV
# [9] = target: Dickkopf-related protein 1 (Homo sapiens) (UniProt O94907); assay: DKK1 binders on small-molecule microarrays, primary screen, biochemical, small-molecule microarray, 635 nm fluorescence scan (AID 1106); conditions: DKK1 binding, higher = more signal;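 further: score merges emission near 667 nm with signal to noise over three replicate slides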
# Chain of Dickkopf-related protein 1 (Homo sapiens) (O94907 whole entry, looked up): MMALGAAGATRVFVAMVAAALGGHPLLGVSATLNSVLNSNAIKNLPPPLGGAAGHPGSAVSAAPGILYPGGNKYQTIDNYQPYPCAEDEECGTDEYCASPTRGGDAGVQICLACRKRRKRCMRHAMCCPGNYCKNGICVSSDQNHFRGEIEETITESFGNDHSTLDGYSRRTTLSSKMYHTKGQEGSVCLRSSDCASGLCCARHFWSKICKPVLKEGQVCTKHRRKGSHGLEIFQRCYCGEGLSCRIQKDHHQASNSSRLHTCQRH
# [10] = tested on: Inhibin beta A chain (activin A); assay: INHBA (activin A) binders on microarrays, primary screen, biochemical, small-molecule microarray, 635 nm fluorescence scan (AID 1107); conditions: small-molecule microarray binding, higher = more signal;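 further: mouse activin A protein probed at 4.33 µg/mL on printed slides; score merges bound-protein fluorescence near 667 nm with spot signal-to-noise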
# [11] = tested on: Human papillomavirus type 1a protein E7 (residues 44-93); assay: HPV1a E7 fragment binders on microarrays, primary screen, biochemical, small-molecule microarray, residues 44-93, 635 nm fluorescence (AID 1108); conditions: small-molecule microarray binding, fluorescence 635 nm; higher = more signal;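 further: E7 fragment applied at 1 µg/mL in TBST for 1 h at 4 C; score combines spot fluorescence with its signal to noise ratio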
# [12] = modulators of HCV replicon luciferase signal, primary screen, HCV replication inhibitor project, Huh7 cells, luciferase reporter (AID 1109); conditions: 48 h, higher = more signal;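 further: huh7 hepatoma cells harbouring a luciferase neomycin HCV replicon reporter; luciferase luminescence as measure of HCV replicon replication; test concentration not given here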
# [13] = target: Left-right determination factor 2 (Homo sapiens) (UniProt O00292); assay: LEFTY2 binders on small-molecule microarrays, primary screen, biochemical, small-molecule microarray, 635 nm fluorescence scan (AID 1110); conditions: LEFTY2 binding, higher = more signal
# Chain of Left-right determination factor 2 (Homo sapiens) (O00292 whole entry, looked up): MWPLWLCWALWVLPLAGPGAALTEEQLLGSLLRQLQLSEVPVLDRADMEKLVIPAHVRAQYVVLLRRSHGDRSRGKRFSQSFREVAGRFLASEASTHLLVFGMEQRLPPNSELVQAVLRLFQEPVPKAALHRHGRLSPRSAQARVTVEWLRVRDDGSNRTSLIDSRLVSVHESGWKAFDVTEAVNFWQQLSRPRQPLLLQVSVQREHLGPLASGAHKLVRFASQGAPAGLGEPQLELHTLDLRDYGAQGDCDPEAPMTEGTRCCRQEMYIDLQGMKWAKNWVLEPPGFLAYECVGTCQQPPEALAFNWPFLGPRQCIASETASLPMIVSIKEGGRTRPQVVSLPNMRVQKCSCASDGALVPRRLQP
# [14] = target: Calmodulin-1 (Homo sapiens) (UniProt P0DP23); assay: CALM1 binders on microarrays, EGTA buffer, profiling panel, biochemical, small-molecule microarray, Cy5-labelled CALM1 (AID 1111); conditions: Cy5-CALM1 binding fluorescence, higher = more signal;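 further: labelled calmodulin applied in Tris saline Tween buffer holding calcium plus EGTA and DTT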
# [15] = target: Calmodulin-1 (Homo sapiens) (UniProt P0DP23); assay: calcium-bound CALM1 binders on microarrays, profiling panel, artefact control for SMM control-protein annotation, biochemical, small-molecule microarray, Cy5-labelled CALM1, plus calcium (AID 1112); conditions: Cy5-CALM1 binding fluorescence, higher = more signal;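 further: score merges spot fluorescence with signal to noise from triplicate slides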
# [16] = small-molecule microarray binders of probe aWnt5a, primary screen, biochemical, biotinylated probe, 635/667 nm fluorescence (AID 1113); conditions: higher = more signal;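 further: score merges 667 nm fluorescence intensity with signal-to-noise per printed feature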
# [17] = small-molecule microarray binders of probe aShh, primary screen, biochemical, biotinylated probe, 635/667 nm fluorescence (AID 1114); conditions: higher = more signal;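 further: probe is biotin-labelled aShh protein from a stem cell growth factor screen; measures binding of labelled protein to compounds printed on the slide; score merges feature fluorescence at 667 nm with signal-to-noise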
# [18] = small-molecule microarray binders of probe aNog, primary screen, biochemical, biotinylated probe, 635/667 nm fluorescence (AID 1115); conditions: higher = more signal;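 further: probe is biotinylated aNog protein used at 0.15 µg/mL for 1 h at 4 C; z-score combines 667 nm fluorescence of each spot with its signal to noise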
# [19] = target: Torsin-1A-interacting protein 1 (Homo sapiens) (UniProt Q5JTV8); assay: LAP1 binders from COS7 cell lysate, primary screen, small-molecule microarray, 635/667 nm fluorescence (AID 1116); conditions: COS7-hLAP1 lysate binding, 635 nm fluorescence, higher = more signal
# Chain of Torsin-1A-interacting protein 1 (Homo sapiens) (Q5JTV8 whole entry, looked up): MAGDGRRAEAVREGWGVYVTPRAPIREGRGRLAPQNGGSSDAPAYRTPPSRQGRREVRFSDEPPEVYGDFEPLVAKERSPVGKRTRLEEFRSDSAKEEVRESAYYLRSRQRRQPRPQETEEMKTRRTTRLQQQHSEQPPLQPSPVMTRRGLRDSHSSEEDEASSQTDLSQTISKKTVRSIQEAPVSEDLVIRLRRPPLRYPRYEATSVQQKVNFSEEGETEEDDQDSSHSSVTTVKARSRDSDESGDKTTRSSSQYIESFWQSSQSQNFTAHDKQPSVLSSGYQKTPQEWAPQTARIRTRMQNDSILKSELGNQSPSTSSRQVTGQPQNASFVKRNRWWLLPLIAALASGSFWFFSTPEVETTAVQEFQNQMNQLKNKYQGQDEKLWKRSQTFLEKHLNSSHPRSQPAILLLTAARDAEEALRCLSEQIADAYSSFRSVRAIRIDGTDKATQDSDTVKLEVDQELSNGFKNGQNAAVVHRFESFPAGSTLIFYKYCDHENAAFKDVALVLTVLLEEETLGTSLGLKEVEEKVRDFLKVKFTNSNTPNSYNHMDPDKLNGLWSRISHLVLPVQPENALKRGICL
# [20] = target: Alpha-bungarotoxin (Bungarus multicinctus) (UniProt P60615); assay: alpha-bungarotoxin binders on microarray, profiling panel, artefact control for SMM control protein annotation, biochemical, small-molecule microarray, Alexa647 label, 635/667 nm fluorescence (AID 1117); conditions: alpha-BTX-A647 binding fluorescence, higher = more signal
# Chain of Alpha-bungarotoxin (Bungarus multicinctus) (P60615 whole entry, looked up): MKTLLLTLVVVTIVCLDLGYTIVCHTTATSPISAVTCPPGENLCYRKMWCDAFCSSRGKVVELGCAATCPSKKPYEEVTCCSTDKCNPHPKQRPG
SMILES,composite z-score [1],composite z-score [2],composite z-score [3],z-score [4],composite z-score [5],composite z-score [6],composite z-score [7],composite z-score [8],composite z-score [9],composite z-score [10],composite z-score [11],z-score [12],composite z-score [13],composite z-score [14],composite z-score [15],composite z-score [16],composite z-score [17],composite z-score [18],composite z-score [19],composite z-score [20]
CN(C)C(=O)[C@]1(Cc2ccccc2N=[N+]=[N-])N=C(c2ccc(OCCCO)cc2)O[C@@H]1c1ccccc1,1.47,0.467,0.787,-1.17 (inactive),0.818,1.28,0.0161,0.373,-0.121,0.545,1.08,-1.85,0.104,0.516,0.0377,-0.329,-0.116,0.973,0.897,1.3
COc1ccc(CCNC(=O)[C@@]2(C)c3ccccc3C(=O)N(Cc3cc(F)cc(C(F)(F)F)c3)[C@H]2c2ccc(CO)cc2)cc1,1.59,0.362,0.875,-1.23 (inactive),0.512,-0.596,-0.244,-0.972,-0.434,-0.0094,0.0404,-0.928,-0.454,0.123,-0.183,-0.0944,-0.0849,0.549,-0.152,-0.838
CN1C(=O)C2C=CC(C(O)c3cc(C(F)(F)F)cc(C(F)(F)F)c3)N(N3CCCCC3)C2C1=O (stereo not given),0.567,0.853,1.01,0.139 (inactive),0.246,-0.0883,-0.448,0.0198,-0.722,0.291,1.24,-0.353,-0.599,1.34,0.769,0.0775,0.42,1.15,0.287,0.49
C=C[C@H](COC(C)=O)N(C(=O)OC(C)(C)C)S(=O)(=O)c1ccc(Br)cc1,0.0995,1.29,0.639,0.353 (inactive),0.619,0.484,0.517,0.507,0.717,0.838,0.4,-0.757,0.467,-0.159,-0.907,0.205,0.113,-0.0185,0.395,0.397
CCCCc1cn(C[C@H](Cc2ccccc2)NC(=O)N[C@H](CO)CCc2oc(C(C)=O)c(C(=O)OC)c2C(=O)OC)nn1,0.595,-0.164,-0.22,-0.949 (inactive),1.04,1.02,0.717,1.4,0.485,-0.0075,1.39,-0.639,1.26,0.451,-0.693,-0.0045,0.184,-0.0965,0.644,0.463
COc1ccc(CCNC(=O)[C@@]2(Sc3ccc(C)cc3)CC(=O)N(C3CCCCC3)[C@@H]2c2ccc(CO)cc2I)cc1,1.09,-0.0662,0.44,0.451 (inactive),0.724,0.974,0.0902,1.03,0.0743,0.327,1.38,-2.77,0.0072,0.99,0.161,-0.0903,0.323,-0.158,0.95,0.649
C=CCOC(=O)[C@H]1[C@@H]2C(=O)O[C@@H](c3ccccc3)[C@@H](c3ccccc3)N2[C@@H](c2ccc(OCCOC(=O)[C@@H]3C[C@@H]4C(=O)N[C@@H](CCCC[N+](C)(C)C)C(=O)N4[C@@H]3c3ccc(O)cc3)cc2)[C@]12C(=O)Nc1ccccc12,1.05,0.415,-0.372,-0.794 (inactive),0.805,1.3,0.383,1.24,0.716,-0.0117,1.26,-1.11,0.498,-0.0632,-0.499,-0.0398,0.123,-0.13,0.425,0.428
C=CC[C@]1(C(=O)NCCCOC)N=C(c2ccc(OCCCO)cc2)O[C@H]1c1ccccc1N=[N+]=[N-],1.65,-0.188,0.658,-0.885 (inactive),1.44,0.746,-0.223,0.348,-0.516,1.29,1.05,-0.682,-0.338,2.08,0.312,0.191,0.535,1.8,1.47,0.928
O=C1OCC=C[C@H]2OC34C=CCN(c5ccc6ccccc6c5)C(=O)[C@H]3N(CCCCCCO)C(=O)[C@@H]4[C@@H]12 (stereo not given in full),1.66,-0.117,0.817,-0.076 (inactive),-0.821,-1.12,-1.79,-1.69,-0.854,0.0633,-0.925,0.699,-1.06,-0.327,0.132,-0.152,0.0121,0.509,1.09,-1.01
COc1cc2c(cc1OC)CN(C(=O)[C@H]1[C@@H]3C(=O)O[C@@H](c4ccccc4)[C@@H](c4ccccc4)N3[C@@H](c3ccc(O)cc3)[C@]13C(=O)Nc1ccc(C#CC4=CCCCC4)cc13)CC2,1.32,0.817,0.785,-0.58 (inactive),1.14,1.29,0.405,1.43,0.779,-0.301,0.282,-1.67,1.07,1.61,0.0648,0.133,-0.0146,-0.315,0.885,1.67
